TrxR1 inh: rat TrxR1 inhibition; AID 588453; O89049; 390,000 tested, 1% active; Potency, µM (highest dose often 114 µM), without a hit: top-dose activity change, negative = inhibition, most hits filed as inhibitors; recombinant rTrxR1, NADPH fluorescence consumption, selenite substrate; further: nearly all actives have a fitted effect of over 65% in size
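Rat TrxR1 (90 nM in the dispensed reagent) was pre-reduced with 400 uM NADPH for 5 min at room temperature, then incubated with compound for 15 min. After 400 uM selenite was added, NADPH fluorescence (Ex 340/Em 450 nm) was followed for 8 min.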
TrxR1 substrate: substrates of rat thioredoxin reductase 1; O89049; purified TrxR1 substrate turnover, NADPH consumption readout; Potency, µM (series often up to 114 µM), without a hit: at the highest dose activity change, negative = substrate turnover; 390,000 tested, 0.01% active; AID 588456; further: nearly all actives have a fitted effect of over 50% in size
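Rat TrxR1, dispensed at 90 nM, was prereduced with 400 uM NADPH (final) for 5 min at ~22 deg C, then incubated with compound 15 min before 400 uM selenite. A first-read NADPH fluorescence drop versus no-compound background flagged substrates.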
GLS inh: blocks human kidney-isoform glutaminase activity. Potency, µM (top dose mostly 45.5 µM), for inactives: at the highest dose activity change, negative = inhibition, actives largely listed as inhibitors. O94925. GLS enzymatic activity, qHTS titration. 410,000 tested, 0.21% active
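Enzyme dispensed in phosphate buffer (45 mM, pH 8.2, 0.02% Tween-20), compounds pinned in, then 1 mM L-glutamine solution and the glutamate oxidase–HRP–Amplex Red mix added; fluorescence read immediately and again after 30 min at room temperature.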
VDR inh: inhibitors of human vitamin D receptor; VDR-SRC2-3 peptide fluorescence polarization, 2 h; Potency, µM, inactives show max response, negative = inhibition, most hits filed as inhibitors; 400,000 tested, 0.93% active; AID 504847
Target sequence (P11473 whole entry, looked up): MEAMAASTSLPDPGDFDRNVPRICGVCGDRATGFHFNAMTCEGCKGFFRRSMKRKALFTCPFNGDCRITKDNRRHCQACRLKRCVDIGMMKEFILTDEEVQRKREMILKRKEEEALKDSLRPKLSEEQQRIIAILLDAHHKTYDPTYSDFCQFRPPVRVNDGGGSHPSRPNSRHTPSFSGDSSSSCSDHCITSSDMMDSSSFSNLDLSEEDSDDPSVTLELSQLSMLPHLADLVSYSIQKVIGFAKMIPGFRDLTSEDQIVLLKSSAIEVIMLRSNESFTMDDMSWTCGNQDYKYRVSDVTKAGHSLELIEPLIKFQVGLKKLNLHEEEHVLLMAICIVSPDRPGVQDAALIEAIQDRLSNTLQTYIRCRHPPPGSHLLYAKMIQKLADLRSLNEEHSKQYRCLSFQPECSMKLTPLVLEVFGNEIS
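Fluorescence polarization assay measuring small-molecule disruption of VDR binding to the coregulator peptide SRC2-3. Compounds were pin-transferred (23 nl) into the reagent mix and incubated 2 h at room temperature before reading.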
Sfp PPTase inh: blocks B. subtilis Sfp PPTase activity; Biochemical Sfp PPTase activity, qHTS; Potency, µM, for the others: largest response in the series, negative = inhibition, actives largely listed as inhibitors; 310,000 tested, 3.5% active; AID 1490;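 further: the enzyme is Sfp with the accession as filed and its product quenches rhodamine fluorescence; 0% = enzyme reaction without inhibitor and -100% = no enzyme wells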
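Buffer: 50 mM Hepes-Na pH 7.6, 10 mM MgCl2, 0.01% Nonidet P-40, 0.01% BSA. Enzyme 15 nM, pre-exposed to compound 15 min; substrates then added and fluorescence change tracked over 30 min.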
GCN5L2 inh: blocks human GCN5L2 histone acetyltransferase | Q92830 | GCN5L2 HAT assay, ThioGlo1 CoA-SH fluorescence | Potency, µM (titrated, usually from 58.9 µM), for the others: at the top dose activity change, negative = inhibition, usual class: inhibitors | 390,000 tested, 0.21% active | AID 504327
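qHTS, 1536-well. 20nM enzyme, pH 7.5 HEPES/EDTA/Tween-20 buffer; 15 min compound preinc., RT. Start: 75uM H3(1-25), 70uM AcCoA, 50uM ThioGlo1. Read Ex340/Em540 at t=0 (autofluorescence flag) and t=20 min.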
Active calls of the source: *; ? = inconclusive; / = no result given; [ ] = remark or other dose. Most compounds without a hit are left out; they make up all but 3.8% or so of the library. The call rests on the fitted dose curve; in most records, active means well fitted curve in the direction sought with a large enough effect; inconclusive means small, poorly fitted or top-dose-only effect, or another doubt; inactive means no such curve, though single readings can be large; an effect the other way counts as inactive or inconclusive. Unless noted, on the % scale 0 is the no-effect control and ±100 the full control effect; potency means the concentration at half of the fitted maximal effect.

SMILES	TrxR1 inh	TrxR1 substrate	GLS inh	VDR inh	Sfp PPTase inh	GCN5L2 inh
CNC(=O)[C@@H]1C[C@H]1[C@@H](NP(=O)(c1ccccc1)c1ccccc1)c1ccccc1	/	/	/	/	28.9%	/
O=C1NC(=S)N(c2ccc(F)cc2)C(=O)/C1=C/c1ccccc1O	?	8.4%	3.5%	-29.8%	-13.8%	4.1%
O=C1C=Cc2ccccc2C1=O	/	/	/	/	2.82µM*	28.2µM*
O=C(c1ccccc1)c1cn(CC(=O)N2CCCC2)c2ccccc12	-5.6%[57.1 µM]	-0.5%[57.1 µM]	2.8%	14.0%	-3.4%	-3.4%
CCCc1nc2ccccc2c(=O)n1-c1cccc(OC)c1	18.5%[57.1 µM]	5.1%[57.1 µM]	0.9%	12.5%	6.0%	-6.5%
Cc1ccc(C(=O)COC(=O)Cc2ccccc2)cc1	-1.8%	-3.3%	5.6%	2.3%	4.1%	-6.5%
COc1cc(C=C2C(=O)NC(=O)NC2=O)ccc1OCc1ccc([N+](=O)[O-])cc1	?	4.2%[57.1 µM]	?	?	31.6µM*	-9.8%
O=C1NC(=O)C(=Cc2ccc(Oc3ccc([N+](=O)[O-])cc3)cc2)C(=O)N1	?	-14.9%	57.3%	31.6µM*	20µM*	11.1%
COC(=O)C1=Nc2ccccc2/C1=C\c1c(O)n(-c2ccc(OC)cc2)c(=O)[nH]c1=O	?	5.9%	-4.2%	?	50.1µM*	-23.2%
CC(=Nc1ccc(F)cc1)c1c(O)n(C)c(=O)[nH]c1=O	-16.1%	-16.4%	4.7%	-12.9%	13.1%	-6.5%
CCn1c(O)c(C=Nc2ccc(N3CCOCC3)cc2)c(=O)n(CC)c1=S	-11.7%	-7.8%	-0.1%	-20.4%	-17.2%	?
COc1ccc(/C=C2\C(=O)NC(=O)N(Cc3ccccc3)C2=O)c(OC)c1OC	?	2.5%	6.6%	?	35.5µM*	5.7%
COC(=O)C1=Nc2ccccc2/C1=C\c1c(O)n(C)c(=O)n(C)c1=O	?	-4.5%	0.7%	?	?	-5.8%
Cc1cc(Cc2c(O)[nH]c(=S)[nH]c2=O)ccc1OC(C)C	-12.2%	-4.9%	-0.1%	79.4µM*	56.2µM*	?
O=c1c2cc([N+](=O)[O-])ccc2nc(CN2CCOCC2)n1-c1ccccc1F	/	/	/	/	22.4µM*	-0.2%
CC(=O)[C@H]1CC[C@H]2C3CC[C@H]4C[C@H](O)CC[C@]4(C)C3CC[C@]12C (some centres not stated)	/	/	7.1%	-5.0%	-11.9%	-14.2%
CC(C)COc1ccc(Cc2c(O)[nH]c(=S)[nH]c2=O)cc1	-8.0%[57.1 µM]	-5.8%	5.6%	-22.9%	?	?
CCn1nc(-c2cccs2)nc2c(=O)n(C)c(=O)nc1-2	?	44.7µM*	-1.9%	-4.3%	-5.0%	-16.2%
Cc1ccc(/C=C2\C(=O)NC(=S)N(c3ccccc3F)C2=O)s1	12.6µM*	-9.4%	8.2%	?	14.1µM*	0.8%
CCOc1ccc2oc(C(=O)NN3C(C)CCCC3C)c(C)c2c1 (configuration not stated)	1.5%[57.1 µM]	5.0%[57.1 µM]	5.4%	-5.7%	0.4%	2.8%
